Records with an inconclusive call do not appear. Where a call stands in place of a potency, no number is given. The source made the active and inactive calls. Calls follow the shape of the dose curve; as a rule, active = well fitted activation curve with a large enough effect in the repeat runs; inconclusive = weak or mixed curves; inactive = flat fitted curve, though single readings scatter.
test: A CellTox Green Cytotoxicity Assay to monitor cytotoxicity in HepG2 cells - 8 hour (AID 1224890); conditions: CellTox Green fluorescence; series mostly up to 76.8 µM; also: nearly all actives have a fitted effect of over 45% in size
From the text: National Center for Advancing Translational Sciences [NCATS]
NIH Chemical Genomics Center [NCGC]
U.S. Environmental Protection Agency [EPA]
National Institutes of Environmental Health Sciences [NIEHS]
National Toxicology Program [NTP]
Cell-based models are critical for drug discovery. Determining the natural cytotoxic effects resulting from test compounds is an essential research activity. A CellTox Green Cytotoxicity Assay to monitor cytotoxicity in real time of continues cell culture during 40 hours of the compound treatment was used to screen Tox21 10K library compounds in HepG2 cells. CellTox Green Cytotoxicity Assay is a nonlytic, homogeneous, biofluorescent method to measure cytotoxicity in cell culture after experimental manipulation. The assay system uses a proprietary asymmetric cyanine dye that is excluded from viable cells but preferentially stains the dead cell's DNA. […] Viable cells produce no appreciable increases in fluorescence. Therefore, the fluorescence signal produced by the binding interaction with dead cell DNA is proportional to cytotoxicity.
The mixture of HepG2 cell suspension and reagents were dispensed at 600cells/6 ul/well in 1536-well tissue culture treated black solid bottom plates using a Multidrop dispenser. After the assay plates were incubated at a 37 C/5% CO2 incubator for 5 hours, 23 nL of compounds dissolved in DMSO, positive and negative controls was transferred to the assay plate by a pintool work station. The plates were incubated at 37 C for 40 hours. The fluorescence intensity were measured at 0h, 8h, 16h, 24h, 32h and 40h time points using ViewLux plate reader during compound treatment.
Potency is read from the fitted curve at half-maximal effect.

Compound	Potency	cytotoxicity increase
CCCCCCCCCCCCCCCCC	inactive	
C=C(C)C(=O)OCCCCCCCC(C)C	inactive	
CCCCCSCCCCC	inactive	
O=C(O)CNC(=O)c1ccc([N+](=O)[O-])cc1	inactive	
CC(=O)OCC(=O)[C@@]1(O)CC[C@H]2[C@@H]3CCC4=CC(=O)CC[C@]4(C)[C@H]3C(=O)C[C@@]21C	inactive	
COc1cc(C(=O)N2CCCCCCC2)cc(OC)c1OC	inactive	
COc1ccc2c(c1)CCCC2=O	inactive	
CCN1CCC[C@H]1CNC(=O)c1cc(S(N)(=O)=O)ccc1OC	inactive	
C[N+](C)(C)CCCCCC[N+](C)(C)C	inactive	
CC(=O)OCC(CCn1cnc2cnc(N)nc21)COC(C)=O	inactive	
Cc1cc(O)cc2c1O[C@](C)(CCC[C@H](C)CCC[C@H](C)CCCC(C)C)CC2	inactive	
CCC(C)S (stereo not given)		-0.336% [at 2.72 µM] (inactive)
CCCCCCOC(=O)CCCCC(=O)OCCCCCC	inactive	
OC[C@]1(O)OC[C@@H](O)[C@H](O)[C@@H]1O	inactive	
CC(C)(O)C(=O)c1ccccc1	inactive	
CCOC(=O)CC(C)=O	inactive	
CC(=O)OCC(=O)[C@@]1(O)CCC2C3CCC4=CC(=O)CC[C@]4(C)C3[C@@H](O)C[C@@]21C (stereo not given in full)	inactive	
CO[C@]12C[C@@H](COC(=O)c3cncc(Br)c3)CN(C)[C@@H]1Cc1cn(C)c3cccc2c13	26.8 µM (active)	
CN(C)CCCN1c2ccccc2CCc2ccc(Cl)cc21	inactive	
CN1CCCC1	inactive	

Compound	Potency	cytotoxicity increase
FC(F)OC(Cl)C(F)(F)F (stereo not given)	inactive	
Cc1c(NC(C)C)c(=O)n(-c2ccccc2)n1C	inactive	
CC(C)OC(=O)c1ccccc1	inactive	
CC(=O)CC(C)C	inactive	
N=c1nc(N2CCCCC2)cc(N)n1O	inactive	
CCCCCCCCCCCCN(CCCCCCCCCCCC)CCCCCCCCCCCC	inactive	
O=c1cc(-c2ccccc2)oc2ccccc12	inactive	
CCOC(C)(C)C	inactive	
CC/C=C\CCOC(C)=O	inactive	
CC(C)(O)C#CC(C)(C)O	inactive	
Cc1sccc1Br	inactive	
C[N+](C)(C)CC(O)CC(=O)[O-] (stereo not given)	inactive	
N=C(N)c1ccccc1	inactive	
CS(=O)(=O)O	inactive	
Cn1c(N)c(N=O)c(=O)n(C)c1=O	inactive	
CC/C=C\CC/C=C/CO	inactive	
CCOC(=O)Nc1ccc(NCc2ccc(F)cc2)nc1N	inactive	
CCCCNC(=O)NCCCC	inactive	
CC(C)(C)c1nnc(NS(=O)(=O)c2ccccc2)s1	inactive	
C=C(C)CS(=O)(=O)O	inactive	

Reference: PubChem BioAssay (Tox21)
